Hits are enriched below; roughly 4.8% of the tested compounds scored in any of these assays.
hcDAF12 agonist: activates DAF-12 receptor from parasite H. contortus | 370,000 tested, 1.4% active | activation, % at 6.8 µM | HEK293 hcDAF-12 lit1-tk-luc reporter, luminescence; 0% DMSO, 100% Δ7-dafachronic acid;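 active means activation above the mean of all tested compounds plus 3 SD, cut at about 5.5% in these data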
SMARCA2 activ: SMARCA2 function activation, primary screen. 370,000 tested, 1% active. activation, % at 9.1 µM. MG213 cells, MMTV-luciferase reporter, dexamethasone, overnight; in the data active means activation above about 7.8%
DAX1 inh-1: DAX1 (NR0B1) inhibition, primary screen; inhibition, % at 6.8 µM; AID 652010; 370,000 tested, 1.1% active; HEK293T StAR-luciferase reporter, SF-1/DAX-1 repression relief;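 active means inhibition above the mean over all tested compounds plus 3 SD, cut at about 3.6% in these data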;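 further: higher inhibition means more luminescence from relief of DAX-1 repression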
hgDAF-12 ag: hgDAF-12 agonism, primary luciferase screen; HEK293 GAL4-hgDAF12 UAS-luciferase reporter, agonist luminescence; normalized to butyrate control; activation, % at 6.8 µM; 370,000 tested, 1.8% active; AID 687014;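 active means activation above a cutoff set at the mean of all screened compounds plus 3 SD, cut at about 10% in these data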
ssDAF-12 act: S. stercoralis DAF-12 activation, primary screen; 370,000 tested, 1% active; HEK293 ssDAF-12/GRIP1 lit1-tk-luc reporter, luminescence; % of 3 µM dafachronic acid response; activation, % at 6.8 µM;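 active means activation above the mean over all tested compounds plus 3 SD, cut at about 0.9% in these data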
DAX1 inh-2: inhibits human nuclear receptor DAX1. P51843. HEK293 Gal4-DAX1 luciferase reporter, luminescence. inhibition, % at 6.75 µM. 340,000 tested, 0.99% active. AID 504766;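 active means inhibition above the mean over all tested compounds plus 3 SD, cut at about 4.2% in these data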;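 further: inhibition shows as a rise in luminescence from relieved DAX1 repression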
Target sequence (P51843 207-470 limits assumed): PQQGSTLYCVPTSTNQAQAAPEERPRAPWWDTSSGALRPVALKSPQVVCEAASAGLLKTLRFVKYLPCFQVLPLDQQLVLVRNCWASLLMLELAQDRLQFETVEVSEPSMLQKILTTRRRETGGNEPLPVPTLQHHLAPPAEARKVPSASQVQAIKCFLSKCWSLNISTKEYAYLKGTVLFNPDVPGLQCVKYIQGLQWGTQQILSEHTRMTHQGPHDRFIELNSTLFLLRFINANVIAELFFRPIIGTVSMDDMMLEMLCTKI
A number is an active result; 0 = inactive; - = no result given.

SMILES	hcDAF12 agonist	SMARCA2 activ	DAX1 inh-1	hgDAF-12 ag	ssDAF-12 act	DAX1 inh-2
CC(=O)N1N=C(N)SC1c1ccc(Cl)c(Cl)c1 (stereo not drawn)	0	0	0	0	0	0
c1ccc2cc(Cn3ccc4ccc(-c5ccc6cc[nH]c6c5)cc43)ccc2c1	0	0	0	0	1.2	-
O=C(c1ccccc1)c1cnc(Nc2ccccc2Cl)s1	-	-	-	-	-	6.8
Cc1nn(-c2ccc(Cl)cc2Cl)c(=O)c2ccccc12	0	0	0	0	0	0
CC(=O)Nc1cc(C(=O)NCCN2CCN(Cc3ccccc3)CC2)ccc1Sc1ccc(C)cc1	0	0	0	0	0	0
O=C(CCNC(=O)c1ccc([N+](=O)[O-])cc1)Nc1cccc(S(=O)(=O)N2CCCCCC2)c1	0	0	0	0	0	0
O=C(Nc1ccc(-c2nc3ccc(NC(=O)c4cccs4)cc3[nH]2)cc1)c1cccs1	0	9.1	0	0	0	0
COc1ccc(NC(=O)C(NC(=O)Cc2cccs2)c2ccccc2)cc1 (stereo not drawn)	0	0	0	0	0	0
CN1C2=NC(c3ccccc3)CC(=O)N2/C(=C\c2ccccc2)C1c1ccccc1C(F)(F)F (stereo not drawn)	0	-	-	0	0	-
CN1C(=O)C(CC(=O)Nc2ccc(F)cc2)N(Cc2cccs2)C1=S (stereo not drawn)	0	0	0	0	9.6	0
O=C(c1ccco1)[C@@H]1[C@@H]2C(=O)N(c3ccc(Br)cc3)C(=O)[C@@H]2C2c3ccccc3C=CN21 (stereo partly drawn)	0	0	0	0	1.2	0
Cc1cc2nc(C3CCCCC3)c(Cc3ccsc3)n2c(C)c1Br	0	0	0	0	0	-
Cc1ccc(-c2nnc(CCC(=O)N(C)Cc3nccs3)o2)s1	0	0	0	0	1.9	0
COc1cc(C2C(C(=O)c3ccc(C)o3)=C(O)C(=O)N2CCN2CCOCC2)ccc1OCCC(C)C (stereo not drawn)	0	0	0	0	0	0
CC(C)Cn1c(-c2csc3c2CCCC3)n[nH]c1=S	-	-	-	-	-	0
N#Cc1ccc(C(=O)NC23CC4CC(CC(C4)C2)C3)cc1	0	0	0	0	0	0
NS(=O)(=O)c1ccc(NC(=O)c2cccc3ccccc23)cc1	0	0	0	0	0	0
CSc1ccc(C(=O)C2CCCN(C(=O)CCc3c(C)nn(C)c3C)C2)cc1 (stereo not drawn)	0	0	0	0	0	0
COc1cc(NC(=O)C/C(C)=N/NC(=O)c2cccc(O)c2)c(OC)cc1Cl	6.1	0	0	12.1	0	0
Cn1c(=O)cc(SCC(=O)N2CCN(C3CCCCC3)CC2)c2ccccc21	0	0	0	0	0	7.3
CCn1cc(C(=O)N[C@@H](CCSC)C(=O)NCCCn2ccnc2)c(=O)c2cc3c(cc21)OCO3	0	0	0	0	0	0
CC(=O)c1ccccc1NC(=O)Cn1c(=O)cnc2ccccc21	6.1	0	0	0	0	0
O=C(Nc1nnc(CC(c2ccccc2)c2ccccc2)s1)c1ccco1	0	0	0	0	0	4.5
CN(Cc1ccccc1)C(=O)N1CCOCC1	0	0	0	0	0	0
COc1cccc(/C=C2\SC(N)=NC2=O)c1OS(=O)(=O)c1ccccc1	0	0	0	0	1.1	0
SMILES	hcDAF12 agonist	SMARCA2 activ	DAX1 inh-1	hgDAF-12 ag	ssDAF-12 act	DAX1 inh-2
CC1Oc2ccccc2OC1C(=O)Nc1nccs1 (stereo not drawn)	0	0	0	0	0	0
Cc1ccc(COn2c(-c3ccc(Cl)cc3)nc3ccc([N+](=O)[O-])cc32)cc1	0	8.2	0	0	1.1	4.7
CC(C)[C@H](NC(=O)c1ccc(Cl)c([N+](=O)[O-])c1)C(=O)NCc1ccc(F)cc1	0	0	0	0	0	4.6
CCn1cnc2scc(-c3ccc(OC)cc3)c2c1=O	0	0	0	0	0	0
O=C1c2ccccc2NC(c2ccco2)N1O (stereo not drawn)	0	0	0	0	0	4.4
NC(=O)C1CCN(C(=O)CCSCc2ccccc2)CC1	0	0	0	0	0	0
CCN(CC)CCCNC(=O)C1CCN(c2ncnc3c2sc2cccc(F)c23)CC1	0	0	0	0	1.0	0
O=C(O)Cn1c2ccccc2c2ccccc21	0	0	0	0	0	0
O=C(COc1ccccc1Cl)c1ccc2c(c1)CCCC2	0	0	0	12.1	0	0
COc1cccc(C(=O)NN/C(C)=C/C(=O)C(F)(F)C(F)(F)C(F)(F)F)c1	0	9.5	0	0	0	0
Cc1ccc(CSc2nnc3c(n2)OC2(Nc4ccccc4-3)C(=O)Nc3ccc(F)cc32)cc1 (stereo not drawn)	0	0	0	0	0	0
S=C(NCCCN1CCOCC1)Nc1ccc(-c2nc3ccccc3[nH]2)cc1	0	0	0	0	0	0
NS(=O)(=O)c1ccc(CCNC(=O)c2cc3ccccc3s2)cc1	0	0	0	0	0	0
C=CCOc1ccc(C(=O)Nc2ccccc2C(=O)NCc2cccnc2)cc1	0	0	0	0	0	0
O=C(CCc1ccccc1)N[C@H]1[C@H](OC(=O)c2cnccn2)CCC[C@@]12C(=O)N(Cc1ccccc1)c1ccccc12	0	0	0	0	0	-
O=C(COC(=O)COc1cccc(C(F)(F)F)c1)Nc1ccc(N2CCOCC2)cc1	6.1	0	0	0	0	0
COC(=O)c1ccc(COc2ccc(CNCc3ccc(Cl)cc3)cc2)cc1	0	0	0	12	0	0
C/C(=N\NC(=O)c1cc(C)[nH]n1)c1ccc(-c2ccccc2)cc1	0	0	0	0	0	0
Cn1cc(C=O)c2ccccc21	0	0	0	0	1.3	0
CC(C)Oc1cccc(C(=O)NC(=S)Nc2ccccc2)c1	0	0	0	11.6	0	0
Cc1cc(NC(=O)C(C)SCC(=O)OCC(=O)N(C)c2ccccc2)no1 (stereo not drawn)	0	0	0	0	0	4.6
Cc1cccc(NC(=S)NCc2ccc3c(c2)OCO3)c1	0	0	0	0	0	0
CC(c1ccc2c(c1)OCO2)n1c(=S)[nH]c2ccccc2c1=O (stereo not drawn)	0	0	0	0	0	0
O=C(N[C@H](C(=O)O)c1ccccc1)C1CCC(Cn2cnc3ccccc3c2=O)CC1 (stereo partly drawn)	0	0	0	0	0	4.6
CCCC(=O)Oc1cccc(C2NC(=O)c3ccccc3O2)c1 (stereo not drawn)	0	0	0	0	0	0
